Experimental findings from publication PMC7862700, “An all-to-all approach to the identification of sequence-specific readers for epigenetic DNA modifications on cytosine” are described below.

Common to all, as to experiment: DAPPL (digital affinity profiling via proximity ligation, sequencing); 10 mM Tris-HCl pH 7.5, 50 mM NaCl, 1 mM DTT, 4% glycerol, room temperature, 30 min; GST-TFs on glutathione beads, 16-mer random dsDNA library, 0.1% formaldehyde crosslink after washing; high values mean tight binding
What all share (settings): protein: recombinant; tags: N-terminal GST; dsDNA, one strand shown

One experiment deals with T1, FLI1 (Homo sapiens, UniProt Q01543 1-452).
T1 sequence: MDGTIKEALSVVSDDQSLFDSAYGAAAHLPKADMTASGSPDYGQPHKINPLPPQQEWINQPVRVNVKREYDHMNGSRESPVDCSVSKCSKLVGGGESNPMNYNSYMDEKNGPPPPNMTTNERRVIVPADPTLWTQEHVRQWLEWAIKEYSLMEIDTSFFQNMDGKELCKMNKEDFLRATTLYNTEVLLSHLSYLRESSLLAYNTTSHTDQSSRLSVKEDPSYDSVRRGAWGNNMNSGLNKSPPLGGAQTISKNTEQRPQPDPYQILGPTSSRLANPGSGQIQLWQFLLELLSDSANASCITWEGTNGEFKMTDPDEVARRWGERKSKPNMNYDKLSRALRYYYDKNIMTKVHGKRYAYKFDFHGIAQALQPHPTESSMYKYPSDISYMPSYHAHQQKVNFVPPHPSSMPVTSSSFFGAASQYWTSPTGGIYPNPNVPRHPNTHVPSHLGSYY
The method, boiled down: (§1)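 Human transcription factors carrying a GST fusion were produced in yeast, bound to glutathione beads, tagged with DNA barcodes and pooled together with a tag-only sample. Each pool was held with 200 nmole of a random double-stranded 16-mer DNA library in Tris/NaCl/DTT/glycerol buffer for 30 min at room temperature, then washed, crosslinked in 0.1% formaldehyde, proximity-ligated with BsaI/T4 ligase (1 h, 37 °C), PCR-amplified and sequenced on an Illumina NextSeq500. Binding signal is the read frequency of each hexamer for a given factor divided by its frequency in the tag-only sample.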

The target in the next experiment is T2, ELK1 (Homo sapiens, UniProt P19419 1-428).
T2 sequence: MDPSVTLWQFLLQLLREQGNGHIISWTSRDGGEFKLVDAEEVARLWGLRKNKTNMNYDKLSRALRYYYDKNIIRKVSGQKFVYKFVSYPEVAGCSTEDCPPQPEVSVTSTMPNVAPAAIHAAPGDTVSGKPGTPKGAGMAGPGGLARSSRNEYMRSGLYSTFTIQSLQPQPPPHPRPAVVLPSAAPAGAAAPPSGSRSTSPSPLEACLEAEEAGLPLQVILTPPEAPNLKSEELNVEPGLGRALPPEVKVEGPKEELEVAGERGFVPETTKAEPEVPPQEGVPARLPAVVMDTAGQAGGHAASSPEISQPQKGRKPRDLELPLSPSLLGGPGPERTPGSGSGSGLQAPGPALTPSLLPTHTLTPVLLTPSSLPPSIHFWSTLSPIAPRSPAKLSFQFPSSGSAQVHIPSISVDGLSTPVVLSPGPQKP
The method, boiled down: as §1

In another experiment the target is T3, GABPA (Homo sapiens, UniProt Q06546 1-454).
T3 sequence: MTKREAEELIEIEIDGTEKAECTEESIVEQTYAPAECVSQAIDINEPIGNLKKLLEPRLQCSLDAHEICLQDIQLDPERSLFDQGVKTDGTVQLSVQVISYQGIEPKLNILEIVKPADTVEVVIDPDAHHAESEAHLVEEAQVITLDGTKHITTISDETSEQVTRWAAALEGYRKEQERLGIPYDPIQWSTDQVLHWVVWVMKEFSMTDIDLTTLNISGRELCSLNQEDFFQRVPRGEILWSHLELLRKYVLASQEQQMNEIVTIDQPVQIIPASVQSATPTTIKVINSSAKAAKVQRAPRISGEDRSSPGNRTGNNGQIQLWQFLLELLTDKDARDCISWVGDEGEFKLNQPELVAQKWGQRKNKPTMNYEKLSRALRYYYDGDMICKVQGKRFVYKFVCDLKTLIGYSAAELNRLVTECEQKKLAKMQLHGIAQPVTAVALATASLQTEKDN
The essentials: as §1

The target of the next experiment is T4, ERG (Homo sapiens, UniProt P11308 1-479).
T4 sequence: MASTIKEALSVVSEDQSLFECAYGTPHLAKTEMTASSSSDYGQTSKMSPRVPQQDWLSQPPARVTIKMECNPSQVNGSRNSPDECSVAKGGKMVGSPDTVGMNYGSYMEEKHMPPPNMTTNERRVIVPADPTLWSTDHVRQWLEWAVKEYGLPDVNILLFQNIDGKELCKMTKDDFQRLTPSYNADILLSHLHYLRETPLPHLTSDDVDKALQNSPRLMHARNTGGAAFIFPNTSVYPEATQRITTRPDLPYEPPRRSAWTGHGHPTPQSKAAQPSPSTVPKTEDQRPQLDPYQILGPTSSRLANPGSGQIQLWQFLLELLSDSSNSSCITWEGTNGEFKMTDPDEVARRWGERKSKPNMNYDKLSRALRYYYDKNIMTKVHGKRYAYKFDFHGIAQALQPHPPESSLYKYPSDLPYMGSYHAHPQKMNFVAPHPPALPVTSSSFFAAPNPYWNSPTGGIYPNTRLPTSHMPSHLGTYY
The essentials:
as §1

For another experiment, the target named is ELF1 (Homo sapiens, UniProt P32519 1-619). The method, boiled down: as §1
Chain of ELF1 (P32519 whole entry): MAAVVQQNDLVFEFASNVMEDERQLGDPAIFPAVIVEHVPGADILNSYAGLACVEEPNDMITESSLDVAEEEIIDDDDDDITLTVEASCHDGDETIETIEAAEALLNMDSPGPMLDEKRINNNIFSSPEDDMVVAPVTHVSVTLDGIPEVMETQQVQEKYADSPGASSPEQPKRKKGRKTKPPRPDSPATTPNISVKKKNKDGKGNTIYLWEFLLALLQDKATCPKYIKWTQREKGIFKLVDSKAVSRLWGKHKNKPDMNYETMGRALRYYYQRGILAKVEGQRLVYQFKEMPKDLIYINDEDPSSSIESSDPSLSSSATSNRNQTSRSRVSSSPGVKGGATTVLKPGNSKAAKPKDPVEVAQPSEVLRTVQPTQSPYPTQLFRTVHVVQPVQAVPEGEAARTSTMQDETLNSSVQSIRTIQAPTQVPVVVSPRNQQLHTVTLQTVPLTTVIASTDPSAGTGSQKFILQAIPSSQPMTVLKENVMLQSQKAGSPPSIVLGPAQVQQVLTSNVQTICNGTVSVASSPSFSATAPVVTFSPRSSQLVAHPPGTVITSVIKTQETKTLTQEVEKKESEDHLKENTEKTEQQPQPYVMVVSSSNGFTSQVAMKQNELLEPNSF
A further experiment deals with T5, EHF (Homo sapiens, UniProt Q9NZC4 1-300).
T5 sequence: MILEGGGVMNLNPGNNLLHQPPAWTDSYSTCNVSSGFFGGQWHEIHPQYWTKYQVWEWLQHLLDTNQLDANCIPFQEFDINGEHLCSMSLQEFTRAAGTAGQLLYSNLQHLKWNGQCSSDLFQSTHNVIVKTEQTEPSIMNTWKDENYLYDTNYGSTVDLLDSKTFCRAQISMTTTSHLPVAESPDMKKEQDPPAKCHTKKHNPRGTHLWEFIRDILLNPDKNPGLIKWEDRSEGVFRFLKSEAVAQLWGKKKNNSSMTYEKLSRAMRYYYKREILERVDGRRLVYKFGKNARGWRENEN
The method, boiled down:
as §1

In a further experiment the target is SPI1 (Homo sapiens, UniProt P17947 1-270). The method, boiled down: as §1
Another experiment has as its target SPIB (Homo sapiens, UniProt Q01892 1-262). The essentials:
as §1

In the next experiment the target is T6, ELK3 (Homo sapiens, UniProt P41970 1-407).
T6 sequence: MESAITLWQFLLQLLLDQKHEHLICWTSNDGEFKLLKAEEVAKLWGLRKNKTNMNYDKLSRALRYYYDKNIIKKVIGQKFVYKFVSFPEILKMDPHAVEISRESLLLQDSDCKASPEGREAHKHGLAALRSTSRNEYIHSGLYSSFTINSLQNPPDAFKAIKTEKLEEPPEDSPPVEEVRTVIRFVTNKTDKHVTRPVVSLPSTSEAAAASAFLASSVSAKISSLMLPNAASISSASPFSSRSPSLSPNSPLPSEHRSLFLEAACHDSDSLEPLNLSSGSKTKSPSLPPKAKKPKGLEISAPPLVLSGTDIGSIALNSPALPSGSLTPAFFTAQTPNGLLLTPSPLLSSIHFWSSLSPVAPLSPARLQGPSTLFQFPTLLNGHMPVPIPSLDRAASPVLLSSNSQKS
The essentials: as §1

Chain of SPIB (Q01892 whole entry): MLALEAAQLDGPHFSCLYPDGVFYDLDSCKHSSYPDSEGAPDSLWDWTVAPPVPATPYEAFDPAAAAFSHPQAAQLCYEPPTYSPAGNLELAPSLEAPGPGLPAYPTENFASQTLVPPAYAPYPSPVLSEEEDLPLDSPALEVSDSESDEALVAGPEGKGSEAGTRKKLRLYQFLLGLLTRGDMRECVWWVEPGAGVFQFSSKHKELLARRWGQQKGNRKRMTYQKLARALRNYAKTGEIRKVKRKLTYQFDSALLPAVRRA

On to TTTTCG, for which the binding signal with FLI1 was 1.18 fold enrichment (6-mer frequency, TF over GST control); with ELK1 it was 1.28 fold enrichment (6-mer frequency, TF over GST control); with GABPA, 1.24 fold enrichment (6-mer frequency, TF over GST control); with ERG, 1.2 fold enrichment (6-mer frequency, TF over GST control); with ELF1, 1.22 fold enrichment (6-mer frequency, TF over GST control); with EHF it was 1.25 fold enrichment (6-mer frequency, TF over GST control). In addition, the binding signal in the experiment with SPI1 is 1.27 fold enrichment (6-mer frequency, TF over GST control); in the experiment with SPIB, 1.16 fold enrichment (6-mer frequency, TF over GST control); in the experiment with ELK3, 1.35 fold enrichment (6-mer frequency, TF over GST control).
For TACTCT, the binding signal with FLI1 is 1.37 fold enrichment (6-mer frequency, TF over GST control); with ELK1, 1.5 fold enrichment (6-mer frequency, TF over GST control); with GABPA, 1.52 fold enrichment (6-mer frequency, TF over GST control); with ERG, 1.34 fold enrichment (6-mer frequency, TF over GST control); with ELF1 it was 1.42 fold enrichment (6-mer frequency, TF over GST control); with EHF, 1.45 fold enrichment (6-mer frequency, TF over GST control). The binding signal was 1.44 fold enrichment (6-mer frequency, TF over GST control) with SPI1; 1.33 fold enrichment (6-mer frequency, TF over GST control) in the experiment with SPIB; 1.56 fold enrichment (6-mer frequency, TF over GST control) with ELK3.
In the case of GCTAAT, the binding signal in the experiment with FLI1 is 1.14 fold enrichment (6-mer frequency, TF over GST control); with ELK1, 1.18 fold enrichment (6-mer frequency, TF over GST control); with GABPA, 1.17 fold enrichment (6-mer frequency, TF over GST control); with ERG it was 1.13 fold enrichment (6-mer frequency, TF over GST control); with ELF1, 1.16 fold enrichment (6-mer frequency, TF over GST control); in the experiment with EHF it was 1.17 fold enrichment (6-mer frequency, TF over GST control). The binding signal in the experiment with SPI1 was 1.13 fold enrichment (6-mer frequency, TF over GST control); with SPIB, 1.17 fold enrichment (6-mer frequency, TF over GST control); with ELK3, 1.2 fold enrichment (6-mer frequency, TF over GST control).
As for TTTGCA, the binding signal with FLI1 was 1.27 fold enrichment (6-mer frequency, TF over GST control); with ELK1, 1.33 fold enrichment (6-mer frequency, TF over GST control); with GABPA, 1.34 fold enrichment (6-mer frequency, TF over GST control); in the experiment with ERG, 1.29 fold enrichment (6-mer frequency, TF over GST control); with ELF1, 1.32 fold enrichment (6-mer frequency, TF over GST control); in the experiment with EHF it was 1.19 fold enrichment (6-mer frequency, TF over GST control). Moreover, the binding signal is 1.22 fold enrichment (6-mer frequency, TF over GST control) with SPI1; 1.29 fold enrichment (6-mer frequency, TF over GST control) with SPIB; 1.32 fold enrichment (6-mer frequency, TF over GST control) in the experiment with ELK3.
For TGGCTA, the binding signal in the experiment with FLI1 is 1.15 fold enrichment (6-mer frequency, TF over GST control); with ELK1, 1.23 fold enrichment (6-mer frequency, TF over GST control); with GABPA, 1.24 fold enrichment (6-mer frequency, TF over GST control); with ERG, 1.17 fold enrichment (6-mer frequency, TF over GST control); in the experiment with ELF1, 1.22 fold enrichment (6-mer frequency, TF over GST control); in the experiment with EHF it was 1.19 fold enrichment (6-mer frequency, TF over GST control). Also, the binding signal with SPI1 was 1.2 fold enrichment (6-mer frequency, TF over GST control); with SPIB it was 1.31 fold enrichment (6-mer frequency, TF over GST control); with ELK3, 1.14 fold enrichment (6-mer frequency, TF over GST control).
As to AAATGA, the binding signal with FLI1 was 1.23 fold enrichment (6-mer frequency, TF over GST control); with ELK1, 1.32 fold enrichment (6-mer frequency, TF over GST control); with GABPA, 1.26 fold enrichment (6-mer frequency, TF over GST control); in the experiment with ERG it was 1.3 fold enrichment (6-mer frequency, TF over GST control); in the experiment with ELF1 it was 1.26 fold enrichment (6-mer frequency, TF over GST control); with EHF, 1.23 fold enrichment (6-mer frequency, TF over GST control). The binding signal with SPI1 was 1.45 fold enrichment (6-mer frequency, TF over GST control); in the experiment with SPIB it was 1.37 fold enrichment (6-mer frequency, TF over GST control); in the experiment with ELK3, 1.26 fold enrichment (6-mer frequency, TF over GST control).
In the case of AAATTG, the binding signal with FLI1 is 1.2 fold enrichment (6-mer frequency, TF over GST control); with ELK1 it was 1.23 fold enrichment (6-mer frequency, TF over GST control); with GABPA, 1.26 fold enrichment (6-mer frequency, TF over GST control); with ERG, 1.23 fold enrichment (6-mer frequency, TF over GST control); in the experiment with ELF1, 1.22 fold enrichment (6-mer frequency, TF over GST control); in the experiment with EHF, 1.28 fold enrichment (6-mer frequency, TF over GST control). Besides, the binding signal in the experiment with SPI1 is 1.26 fold enrichment (6-mer frequency, TF over GST control); with SPIB it was 1.25 fold enrichment (6-mer frequency, TF over GST control); with ELK3, 1.22 fold enrichment (6-mer frequency, TF over GST control).
